Reference: PubChem BioAssay (Tox21)
Records with an inconclusive call do not appear. Activity calls are given as the source filed them. Unless noted, calls come from the whole dose curve; as a rule, active = well fitted curve in the direction sought with a large enough effect in the repeat runs; inconclusive = weak or mixed curves; inactive = no such curve, though single readings can be large; an effect the other way counts as inactive or inconclusive.

How the values were obtained:
[1] = A CellTox Green Cytotoxicity Assay to monitor cytotoxicity in HepG2 cells - 32 hour (AID 1224883); note: nearly all actives have a fitted effect of over 50% in size
Outline: (§1)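 Measurements at 0, 8, 16, 24, 32 and 40 h of treatment captured CellTox Green fluorescence in HepG2 cells that had been co-plated with reagent and preincubated 5 h at 37 C/5% CO2.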

[2] = A CellTox Green Cytotoxicity Assay to monitor cytotoxicity in HEK293 cells - 8 hour (AID 1224884); note: nearly all actives have a fitted effect of over 35% in size
Outline: (§2)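 Tox21 screen in HEK293: membrane-impermeant cyanine dye fluoresces on binding dead-cell DNA; compound pinned 5 h post-seeding, plates held at 37 C, signal read repeatedly through 40 h.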

[3] = qHTS RealTime-Glo MT Cell Viability Assay in HepG2 cells - 16 hour (AID 1224885); note: nearly all actives have a fitted effect of over 50% in size
Outline: (§3)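 Luminescence read-out: viable HepG2 cells reduce a prosubstrate to a NanoLuc substrate, giving a signal proportional to live cell number. Reads taken at 0, 8, 16, 24, 32 and 40 h of compound exposure at 37 C.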

[4] = qHTS RealTime-Glo MT Cell Viability Assay in HEK293 cells - 24 hour (AID 1224886); note: top concentration of the series differs between compounds; nearly all actives have a fitted effect of over 50% in size
Outline: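 Nonlytic real-time viability readout: viable cells convert prosubstrate to NanoLuc substrate, giving luminescence proportional to live cell number. HEK293, 600 cells/well, compound added after 5 h, continuous culture at 37 C.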

[5] = qHTS RealTime-Glo MT Cell Viability Assay in HEK293 cells - 8 hour (AID 1224887); note: top concentration of the series differs between compounds; nearly all actives have a fitted effect of over 50% in size
Outline: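 HEK293 + NanoLuc + prosubstrate, 600 cells/well; 5 h, 37 C/5% CO2; compound 23 nL in DMSO by pintool; 37 C; luminescence read at 0, 8, 16, 24, 32 and 40 h time points.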

[6] = A CellTox Green Cytotoxicity Assay to monitor cytotoxicity in HEK293 cells - 16 hour (AID 1224888); note: nearly all actives have a fitted effect of over 35% in size
Outline: as §2

[7] = qHTS RealTime-Glo MT Cell Viability Assay in HepG2 cells - 0 hour (AID 1224889); note: nearly all actives have a fitted effect of over 50% in size
Outline: as §3

[8] = A CellTox Green Cytotoxicity Assay to monitor cytotoxicity in HepG2 cells - 8 hour (AID 1224890); note: nearly all actives have a fitted effect of over 45% in size
Outline: as §1

[9] = qHTS assay to identify small molecule antagonists of the estrogen receptor alpha (ER-alpha) signaling pathway using the BG1 cell line in the presence of 0.1 nM 17-beta-estradiol - cell viability counter screen (AID 1259241); note: nearly all actives have a fitted effect of over 40% in size
Outline: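 VM7Luc4E2 cells (endogenous full-length ER-alpha, 4xERE-luciferase), cultured 5 days in charcoal-stripped serum, exposed to compounds with 0.1 nM 17beta-estradiol (final) for 22 hr at 37C. Viability read in same wells as live-cell protease fluorescence after 30 min.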

[10] = qHTS assay to identify small molecule antagonists of the androgen receptor (AR) signaling pathway using the MDA cell line in the presence of 0.5 nM R1881 - cell viability counter screen (AID 1259242); note: nearly all actives have a fitted effect of over 45% in size
Outline: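 Concentration-response screen of compounds for toxicity in MDA-kb2 reporter cells: 16 hr at 37C with 0.5 nM R1881, endpoint live-cell protease fluorescence measured in the reporter wells.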

[11] = molecular target: Estrogen receptor (Homo sapiens) (UniProt P03372); experiment: qHTS assay to identify small molecule antagonists of the estrogen receptor alpha (ER-alpha) signaling pathway using the BG1 cell line in the presence of 0.1 nM 17-beta-estradiol (AID 1259244); note: nearly all actives have a fitted effect of over 50% in size
Outline: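 Compounds were tested against 0.1 nM (final) 17beta-estradiol in VM7Luc4E2 cells, which express full-length ER-alpha and an ERE-luciferase reporter; luminescence was recorded following 22 h exposure.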

[12] = qHTS assay to identify small molecule HDAC inhibitors (AID 1259364);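 note: wild-type HCT-116 cells with endogenous class I/II HDAC activity; top concentration of the series differs between compounds; nearly all actives have a fitted effect of over 45% in size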
Outline: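 Screening used wild-type human colon HCT-116 cells incubated overnight, dosed with compounds for 2 hours, and assayed with a homogeneous luminogenic HDAC I/II reagent for 30 minutes at room temperature.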

[13] = qHTS assay to identify small molecule HDAC inhibitors - cell viability counter screen (AID 1259365)
Outline: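 Wild-type HCT-116 cells, 1,500/well, cultured overnight, then compound-treated 2 h at 37 C. Viability measured as ATP luminescence with CellTiter-Glo after 30 min at room temperature.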

[14] = qHTS assay to identify small molecule agonists of the sonic hedgehog signaling (Shh) pathway - cell viability counter screen (AID 1259366); note: nearly all actives have a fitted effect of over 50% in size
Outline: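 NIH/3T3-derived Gli1-Luc reporter cells, 2,000 per well, received compound after 4 h and were treated about 23 h at 37C. Viability measured in the same wells by CellTiter-Fluor fluorescence after 1 h.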

[15] = qHTS assay to identify small molecule antagonists of the sonic hedgehog signaling (Shh) pathway - cell viability counter screen (AID 1259367); note: nearly all actives have a fitted effect of over 55% in size
Outline: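 Cytotoxicity was assessed in parallel with Shh reporter activity by measuring live-cell protease fluorescence (CellTiter-Fluor) in NIH/3T3 cells stably carrying Gli1-Luc, treated with compound under conditioned medium stimulation for 23 hr plus 1 hr reagent incubation.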

[16] = qHTS assay to identify small molecule agonists of the sonic hedgehog signaling (Shh) pathway (AID 1259368; calls by dose curve;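 note: NIH/3T3-derived 3T3Gli1-Luc cells carrying a stable Gli1-driven firefly luciferase reporter; series mostly up to about 92 µM; nearly all actives have a fitted effect of over 15% in size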)
Outline: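 Hedgehog pathway agonism scored by increased firefly luciferase luminescence in 3T3Gli1-Luc cells treated 24 hr at 37 C; detection used a 30 min room-temperature reagent incubation.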

[17] = molecular target: Estrogen receptor beta (Homo sapiens) (UniProt Q92731); experiment: qHTS assay to identify small molecule agonists of the estrogen receptor beta (ER-beta) signaling pathway (AID 1259377; active = well fitted activation curve with a large enough effect in the signal ratio in the repeat runs, not every such curve was filed as active; the % refers to the signal ratio)
Outline: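 ER-beta-UAS-bla HEK293T cells in medium with 2% charcoal-stripped FBS were exposed to compounds for 16 h at 37C. Beta-lactamase reporter activity was read as fluorescence after 2 h with LiveBLAzer B/G FRET substrate at room temperature.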

[18] = qHTS assay to identify small molecule antagonists of the sonic hedgehog signaling (Shh) pathway (AID 1259369; calls by dose curve; note: nearly all actives have a fitted effect of over 45% in size)
Outline: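 NIH/3T3 stable Gli1-Luc clone, 2,000 cells/well, 4hr settle; cpd + conditioned medium 24hr; Luc reagent 30min RT; luminescence.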

[19] = molecular target: Androgen receptor (Homo sapiens) (UniProt P10275); experiment: qHTS assay to identify small molecule antagonists of the androgen receptor (AR) signaling pathway using the MDA cell line in the presence of 0.5 nM R1881 (AID 1259243); note: nearly all actives have a fitted effect of over 50% in size
Outline: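 With R1881 held at 0.5 nM (final), compound effects on MMTV-luciferase expression in MDA-kb2 cells were scored by luminescence after a 16 hr, 37C incubation.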

Measured: Potency

Chain of Estrogen receptor beta (Homo sapiens) (Q92731 whole entry, looked up): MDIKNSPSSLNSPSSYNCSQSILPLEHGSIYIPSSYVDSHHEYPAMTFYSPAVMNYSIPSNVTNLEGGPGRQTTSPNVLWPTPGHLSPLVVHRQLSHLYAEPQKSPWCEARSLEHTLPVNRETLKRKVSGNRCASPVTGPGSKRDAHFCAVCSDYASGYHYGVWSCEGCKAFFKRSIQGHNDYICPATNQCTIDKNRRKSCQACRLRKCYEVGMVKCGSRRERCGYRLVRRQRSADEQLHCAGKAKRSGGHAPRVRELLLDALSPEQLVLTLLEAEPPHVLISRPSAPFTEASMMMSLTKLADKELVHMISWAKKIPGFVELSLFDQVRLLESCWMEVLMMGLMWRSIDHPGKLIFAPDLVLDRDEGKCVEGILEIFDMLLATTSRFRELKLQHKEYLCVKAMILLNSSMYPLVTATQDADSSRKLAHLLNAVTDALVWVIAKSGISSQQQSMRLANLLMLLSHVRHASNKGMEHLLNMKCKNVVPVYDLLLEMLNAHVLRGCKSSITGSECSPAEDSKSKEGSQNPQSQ
Chain of Estrogen receptor (Homo sapiens) (P03372 whole entry, looked up): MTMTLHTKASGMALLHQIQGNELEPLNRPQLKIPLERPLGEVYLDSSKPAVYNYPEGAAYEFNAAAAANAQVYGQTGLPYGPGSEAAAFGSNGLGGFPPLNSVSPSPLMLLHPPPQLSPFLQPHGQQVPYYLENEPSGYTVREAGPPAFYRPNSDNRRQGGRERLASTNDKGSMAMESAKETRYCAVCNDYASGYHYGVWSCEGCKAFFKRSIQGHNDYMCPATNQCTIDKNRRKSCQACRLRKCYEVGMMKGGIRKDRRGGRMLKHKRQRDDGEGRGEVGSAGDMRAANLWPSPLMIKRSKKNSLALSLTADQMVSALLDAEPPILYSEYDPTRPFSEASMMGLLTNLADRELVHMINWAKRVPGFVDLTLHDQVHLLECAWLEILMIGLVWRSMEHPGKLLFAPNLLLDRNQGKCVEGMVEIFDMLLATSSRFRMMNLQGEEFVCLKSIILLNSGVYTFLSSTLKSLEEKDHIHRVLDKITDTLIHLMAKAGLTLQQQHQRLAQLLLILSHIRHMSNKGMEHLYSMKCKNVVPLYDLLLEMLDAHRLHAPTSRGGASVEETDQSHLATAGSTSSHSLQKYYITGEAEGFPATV
Chain of Androgen receptor (Homo sapiens) (P10275 whole entry, looked up): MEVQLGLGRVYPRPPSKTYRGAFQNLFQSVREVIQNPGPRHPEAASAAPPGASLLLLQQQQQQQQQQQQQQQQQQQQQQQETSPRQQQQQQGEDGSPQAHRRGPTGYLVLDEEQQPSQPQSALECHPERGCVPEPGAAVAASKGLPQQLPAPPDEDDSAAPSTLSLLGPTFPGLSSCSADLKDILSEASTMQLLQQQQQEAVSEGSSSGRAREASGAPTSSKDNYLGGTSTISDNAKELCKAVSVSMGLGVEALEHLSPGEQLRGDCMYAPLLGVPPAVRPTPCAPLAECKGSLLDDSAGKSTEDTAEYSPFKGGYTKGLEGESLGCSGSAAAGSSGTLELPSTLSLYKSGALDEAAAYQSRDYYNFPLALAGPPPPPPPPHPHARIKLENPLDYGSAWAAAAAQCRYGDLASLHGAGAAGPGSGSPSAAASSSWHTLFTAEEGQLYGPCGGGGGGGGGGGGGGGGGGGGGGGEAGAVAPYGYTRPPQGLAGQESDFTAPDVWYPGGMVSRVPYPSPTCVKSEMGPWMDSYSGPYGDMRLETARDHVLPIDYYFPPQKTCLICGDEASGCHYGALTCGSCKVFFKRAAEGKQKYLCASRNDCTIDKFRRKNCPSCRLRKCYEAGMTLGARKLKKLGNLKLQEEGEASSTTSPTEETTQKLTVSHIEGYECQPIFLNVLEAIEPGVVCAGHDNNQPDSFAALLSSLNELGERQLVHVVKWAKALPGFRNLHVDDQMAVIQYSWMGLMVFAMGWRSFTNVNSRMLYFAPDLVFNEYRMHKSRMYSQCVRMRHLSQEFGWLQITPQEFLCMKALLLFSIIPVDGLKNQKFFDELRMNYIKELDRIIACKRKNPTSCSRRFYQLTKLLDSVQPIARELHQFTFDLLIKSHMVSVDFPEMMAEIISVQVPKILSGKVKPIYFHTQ

CCCCCCCCOS(=O)(=O)O
not listed: [18] | [19]
inactive: all other assays above

CC(=O)CCCCn1c(=O)c2c(ncn2C)n(C)c1=O
not listed: [11] | [19]
inactive: all other assays above

O=C1O[C@@H]2[C@@H](O)[C@H](O)O[C@@H]2[C@H]1O
not listed: [18] | [19]
inactive: all other assays above

CC(C)CCCCOC(=O)c1ccccc1C(=O)OCCCCC(C)C
not listed: [11] | [16] | [19]
inactive: all other assays above

O=Cc1ccc(Cl)c(Cl)c1
not listed: [11] | [19]
inactive: all other assays above

CCCOC(OCCC)OCCC
not listed: [11] | [19]
inactive: all other assays above

Nc1cccc(O)c1
not listed: [15] | [17] | [19]
inactive: all other assays above

CCC(CC)CO
not listed: [10] | [15] | [17]
inactive: all other assays above
